Laboratory results as given in ChEMBL document CHEMBL2218924, “A broad activity screen in support of a chemogenomic map for kinase signalling research and drug discovery” (Biochem J, 2013).

Legend:
[1] = molecular target: T1, Testis-specific serine/threonine-protein kinase 1 (Homo sapiens) (UniProt Q9BXA7); conditions: at 1 µM
T1 sequence (whole entry): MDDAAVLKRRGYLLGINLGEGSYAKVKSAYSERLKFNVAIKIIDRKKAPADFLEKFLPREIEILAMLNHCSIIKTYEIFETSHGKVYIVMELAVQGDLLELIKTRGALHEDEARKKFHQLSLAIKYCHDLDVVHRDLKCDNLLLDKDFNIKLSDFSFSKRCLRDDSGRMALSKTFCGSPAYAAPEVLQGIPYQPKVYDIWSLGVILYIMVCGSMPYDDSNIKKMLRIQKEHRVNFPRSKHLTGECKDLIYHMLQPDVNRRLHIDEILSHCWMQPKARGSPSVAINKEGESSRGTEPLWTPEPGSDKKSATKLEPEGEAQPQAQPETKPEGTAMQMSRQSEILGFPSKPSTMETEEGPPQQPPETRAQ

[2] = molecular target: T1, Testis-specific serine/threonine-protein kinase 1 (Homo sapiens); conditions: at 10 µM
[3] = molecular target: T2, Testis-specific serine/threonine-protein kinase 2 (Homo sapiens) (UniProt Q96PF2); conditions: at 10 µM
T2 sequence (whole entry): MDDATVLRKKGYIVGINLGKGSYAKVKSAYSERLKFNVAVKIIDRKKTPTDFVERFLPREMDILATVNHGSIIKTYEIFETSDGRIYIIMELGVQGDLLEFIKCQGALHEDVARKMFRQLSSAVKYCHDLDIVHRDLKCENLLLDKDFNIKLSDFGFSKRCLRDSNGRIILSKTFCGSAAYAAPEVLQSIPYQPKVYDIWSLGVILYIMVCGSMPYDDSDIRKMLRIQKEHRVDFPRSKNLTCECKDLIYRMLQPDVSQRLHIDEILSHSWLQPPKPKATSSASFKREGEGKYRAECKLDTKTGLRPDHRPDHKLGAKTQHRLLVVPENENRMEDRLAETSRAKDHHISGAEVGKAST

[4] = molecular target: T3, Tyrosine-protein kinase Tec (Homo sapiens) (UniProt P42680); conditions: at 1 µM
T3 sequence (whole entry): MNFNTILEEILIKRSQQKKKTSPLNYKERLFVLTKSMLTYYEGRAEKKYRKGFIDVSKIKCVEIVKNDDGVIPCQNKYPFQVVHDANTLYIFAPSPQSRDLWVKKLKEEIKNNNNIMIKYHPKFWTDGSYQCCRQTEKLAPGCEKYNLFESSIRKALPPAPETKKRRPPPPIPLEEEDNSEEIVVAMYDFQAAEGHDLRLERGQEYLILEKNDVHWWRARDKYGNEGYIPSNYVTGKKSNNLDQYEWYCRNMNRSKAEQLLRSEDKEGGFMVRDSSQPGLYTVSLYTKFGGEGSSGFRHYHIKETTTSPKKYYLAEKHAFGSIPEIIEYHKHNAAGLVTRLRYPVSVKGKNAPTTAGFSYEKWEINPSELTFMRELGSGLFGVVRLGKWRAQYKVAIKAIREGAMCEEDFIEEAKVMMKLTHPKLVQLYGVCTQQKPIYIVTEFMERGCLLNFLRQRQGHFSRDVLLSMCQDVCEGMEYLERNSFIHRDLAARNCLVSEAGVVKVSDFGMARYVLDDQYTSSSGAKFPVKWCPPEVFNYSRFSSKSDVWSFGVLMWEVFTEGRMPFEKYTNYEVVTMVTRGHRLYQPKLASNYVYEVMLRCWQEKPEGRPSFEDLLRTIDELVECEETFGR

[5] = molecular target: T3, Tyrosine-protein kinase Tec (Homo sapiens); conditions: at 10 µM
[6] = molecular target: Angiopoietin-1 receptor (Homo sapiens) (UniProt Q02763); conditions: at 1 µM
Chain of Angiopoietin-1 receptor (Homo sapiens) (Q02763 whole entry): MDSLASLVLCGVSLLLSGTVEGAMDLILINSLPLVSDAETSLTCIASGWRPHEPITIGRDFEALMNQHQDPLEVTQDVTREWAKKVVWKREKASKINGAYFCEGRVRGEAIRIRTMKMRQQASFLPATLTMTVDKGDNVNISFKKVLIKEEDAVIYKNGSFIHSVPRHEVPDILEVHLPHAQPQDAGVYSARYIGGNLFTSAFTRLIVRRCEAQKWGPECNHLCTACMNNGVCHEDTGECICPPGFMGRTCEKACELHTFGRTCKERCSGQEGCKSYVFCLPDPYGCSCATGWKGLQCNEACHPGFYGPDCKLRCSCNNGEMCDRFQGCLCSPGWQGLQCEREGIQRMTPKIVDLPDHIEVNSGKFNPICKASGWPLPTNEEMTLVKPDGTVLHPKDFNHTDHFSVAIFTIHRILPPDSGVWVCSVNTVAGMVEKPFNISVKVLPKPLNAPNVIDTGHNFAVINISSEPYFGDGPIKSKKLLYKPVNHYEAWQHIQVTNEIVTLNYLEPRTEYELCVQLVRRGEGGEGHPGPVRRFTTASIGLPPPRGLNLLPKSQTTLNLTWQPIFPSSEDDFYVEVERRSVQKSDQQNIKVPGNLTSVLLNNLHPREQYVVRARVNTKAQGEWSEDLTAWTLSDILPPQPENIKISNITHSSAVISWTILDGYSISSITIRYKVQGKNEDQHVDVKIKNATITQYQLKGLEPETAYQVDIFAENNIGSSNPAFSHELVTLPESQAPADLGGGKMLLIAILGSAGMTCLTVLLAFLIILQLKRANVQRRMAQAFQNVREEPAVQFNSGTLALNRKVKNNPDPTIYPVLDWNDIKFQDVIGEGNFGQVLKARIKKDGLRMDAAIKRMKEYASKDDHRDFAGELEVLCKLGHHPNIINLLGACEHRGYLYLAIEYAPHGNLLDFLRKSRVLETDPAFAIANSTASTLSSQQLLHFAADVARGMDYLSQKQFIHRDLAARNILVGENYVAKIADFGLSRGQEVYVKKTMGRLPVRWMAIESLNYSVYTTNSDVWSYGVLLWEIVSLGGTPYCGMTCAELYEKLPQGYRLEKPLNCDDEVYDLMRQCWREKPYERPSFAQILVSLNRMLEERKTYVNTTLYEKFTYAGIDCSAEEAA

[7] = molecular target: Angiopoietin-1 receptor (Homo sapiens) (UniProt Q02763); conditions: at 10 µM
[8] = molecular target: High affinity nerve growth factor receptor (Homo sapiens) (UniProt P04629); conditions: at 1 µM
[9] = molecular target: High affinity nerve growth factor receptor (Homo sapiens) (UniProt P04629); conditions: at 10 µM
[10] = molecular target: T4, Tyrosine-protein kinase TXK (Homo sapiens) (UniProt P42681); conditions: at 10 µM
T4 sequence (whole entry): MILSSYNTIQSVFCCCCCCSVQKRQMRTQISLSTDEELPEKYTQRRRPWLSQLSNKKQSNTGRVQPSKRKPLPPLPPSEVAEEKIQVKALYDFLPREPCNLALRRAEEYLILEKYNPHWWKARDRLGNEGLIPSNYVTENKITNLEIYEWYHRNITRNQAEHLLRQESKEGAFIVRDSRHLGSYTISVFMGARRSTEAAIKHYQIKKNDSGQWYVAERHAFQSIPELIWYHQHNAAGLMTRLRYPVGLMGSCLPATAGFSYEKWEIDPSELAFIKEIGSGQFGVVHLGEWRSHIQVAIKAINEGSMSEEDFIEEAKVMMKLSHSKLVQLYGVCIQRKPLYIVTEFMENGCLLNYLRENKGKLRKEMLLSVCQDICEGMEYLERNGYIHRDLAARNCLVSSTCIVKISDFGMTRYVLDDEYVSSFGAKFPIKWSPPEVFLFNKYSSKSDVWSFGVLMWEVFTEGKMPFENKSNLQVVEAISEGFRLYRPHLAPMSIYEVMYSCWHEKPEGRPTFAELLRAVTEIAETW

[11] = molecular target: T5, Serine/threonine-protein kinase ULK2 (Homo sapiens) (UniProt Q8IYT8); conditions: at 10 µM
T5 sequence (whole entry): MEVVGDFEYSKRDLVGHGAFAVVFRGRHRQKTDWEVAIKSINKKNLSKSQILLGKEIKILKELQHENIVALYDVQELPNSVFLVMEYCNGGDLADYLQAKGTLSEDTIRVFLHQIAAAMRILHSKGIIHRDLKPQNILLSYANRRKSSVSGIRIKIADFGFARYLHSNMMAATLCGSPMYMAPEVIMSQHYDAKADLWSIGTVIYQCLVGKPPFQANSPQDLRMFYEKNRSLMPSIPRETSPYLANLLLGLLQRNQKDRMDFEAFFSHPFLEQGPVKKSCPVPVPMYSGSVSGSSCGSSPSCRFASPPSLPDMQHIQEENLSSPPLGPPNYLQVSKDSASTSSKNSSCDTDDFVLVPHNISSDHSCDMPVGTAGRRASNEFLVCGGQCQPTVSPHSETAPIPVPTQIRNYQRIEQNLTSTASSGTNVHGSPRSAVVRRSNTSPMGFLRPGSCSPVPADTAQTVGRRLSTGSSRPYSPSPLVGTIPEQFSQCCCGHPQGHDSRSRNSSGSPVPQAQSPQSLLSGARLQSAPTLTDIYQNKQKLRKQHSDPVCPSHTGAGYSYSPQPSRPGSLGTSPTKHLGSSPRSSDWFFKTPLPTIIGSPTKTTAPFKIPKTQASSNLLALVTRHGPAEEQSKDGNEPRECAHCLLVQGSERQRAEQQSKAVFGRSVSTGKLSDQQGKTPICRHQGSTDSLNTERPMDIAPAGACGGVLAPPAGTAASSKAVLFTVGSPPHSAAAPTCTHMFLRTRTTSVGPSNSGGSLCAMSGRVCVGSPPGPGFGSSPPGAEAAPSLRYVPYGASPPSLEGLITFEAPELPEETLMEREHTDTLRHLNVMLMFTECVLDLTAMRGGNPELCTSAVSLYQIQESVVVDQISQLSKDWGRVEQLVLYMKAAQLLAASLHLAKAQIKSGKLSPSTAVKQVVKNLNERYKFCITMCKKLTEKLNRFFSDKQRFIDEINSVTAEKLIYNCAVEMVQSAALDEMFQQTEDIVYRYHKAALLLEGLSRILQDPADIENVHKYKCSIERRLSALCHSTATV

[12] = molecular target: T6, Serine/threonine-protein kinase ULK3 (Homo sapiens) (UniProt Q6PHR2); conditions: at 1 µM
T6 sequence (whole entry): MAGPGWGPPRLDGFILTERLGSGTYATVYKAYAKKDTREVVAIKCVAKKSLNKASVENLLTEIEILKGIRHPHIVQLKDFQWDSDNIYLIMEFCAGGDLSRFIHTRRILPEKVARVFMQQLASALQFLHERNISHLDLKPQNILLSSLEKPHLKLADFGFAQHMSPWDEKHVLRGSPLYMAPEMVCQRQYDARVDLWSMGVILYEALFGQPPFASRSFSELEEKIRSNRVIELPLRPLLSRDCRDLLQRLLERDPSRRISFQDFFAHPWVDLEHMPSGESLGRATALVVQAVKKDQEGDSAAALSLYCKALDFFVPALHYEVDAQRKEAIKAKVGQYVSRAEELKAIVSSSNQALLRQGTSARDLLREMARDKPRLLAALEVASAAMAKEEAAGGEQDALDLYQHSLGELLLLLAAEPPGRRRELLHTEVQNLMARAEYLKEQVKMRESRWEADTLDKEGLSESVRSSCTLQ

[13] = molecular target: T6, Serine/threonine-protein kinase ULK3 (Homo sapiens); conditions: at 10 µM
[14] = molecular target: Serine/threonine-protein kinase VRK2 (Homo sapiens) (UniProt Q86Y07); conditions: at 1 µM
Chain of Serine/threonine-protein kinase VRK2 (Homo sapiens) (Q86Y07 whole entry): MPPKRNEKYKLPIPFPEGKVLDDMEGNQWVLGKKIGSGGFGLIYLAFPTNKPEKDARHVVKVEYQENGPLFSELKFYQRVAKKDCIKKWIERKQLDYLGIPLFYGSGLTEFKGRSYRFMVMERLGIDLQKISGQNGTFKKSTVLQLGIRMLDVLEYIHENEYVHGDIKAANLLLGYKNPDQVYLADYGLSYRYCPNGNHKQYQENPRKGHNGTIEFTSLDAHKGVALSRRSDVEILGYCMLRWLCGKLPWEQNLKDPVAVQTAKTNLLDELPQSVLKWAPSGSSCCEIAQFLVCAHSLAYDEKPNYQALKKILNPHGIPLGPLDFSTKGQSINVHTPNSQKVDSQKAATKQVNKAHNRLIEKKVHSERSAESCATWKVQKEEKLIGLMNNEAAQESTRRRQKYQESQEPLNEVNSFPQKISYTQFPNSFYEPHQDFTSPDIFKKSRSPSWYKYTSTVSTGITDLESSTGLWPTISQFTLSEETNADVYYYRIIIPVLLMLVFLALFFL

[15] = molecular target: Serine/threonine-protein kinase VRK2 (Homo sapiens) (UniProt Q86Y07); conditions: at 10 µM
[16] = molecular target: Serine/threonine-protein kinase WNK2 (Homo sapiens) (UniProt Q9Y3S1); conditions: at 1 µM;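 note: residual WNK2 kinase activity expressed as percent of uninhibited control, assayed in MOPS buffer at pH 7.0 containing EDTA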
Chain of Serine/threonine-protein kinase WNK2 (Homo sapiens) (Q9Y3S1 whole entry): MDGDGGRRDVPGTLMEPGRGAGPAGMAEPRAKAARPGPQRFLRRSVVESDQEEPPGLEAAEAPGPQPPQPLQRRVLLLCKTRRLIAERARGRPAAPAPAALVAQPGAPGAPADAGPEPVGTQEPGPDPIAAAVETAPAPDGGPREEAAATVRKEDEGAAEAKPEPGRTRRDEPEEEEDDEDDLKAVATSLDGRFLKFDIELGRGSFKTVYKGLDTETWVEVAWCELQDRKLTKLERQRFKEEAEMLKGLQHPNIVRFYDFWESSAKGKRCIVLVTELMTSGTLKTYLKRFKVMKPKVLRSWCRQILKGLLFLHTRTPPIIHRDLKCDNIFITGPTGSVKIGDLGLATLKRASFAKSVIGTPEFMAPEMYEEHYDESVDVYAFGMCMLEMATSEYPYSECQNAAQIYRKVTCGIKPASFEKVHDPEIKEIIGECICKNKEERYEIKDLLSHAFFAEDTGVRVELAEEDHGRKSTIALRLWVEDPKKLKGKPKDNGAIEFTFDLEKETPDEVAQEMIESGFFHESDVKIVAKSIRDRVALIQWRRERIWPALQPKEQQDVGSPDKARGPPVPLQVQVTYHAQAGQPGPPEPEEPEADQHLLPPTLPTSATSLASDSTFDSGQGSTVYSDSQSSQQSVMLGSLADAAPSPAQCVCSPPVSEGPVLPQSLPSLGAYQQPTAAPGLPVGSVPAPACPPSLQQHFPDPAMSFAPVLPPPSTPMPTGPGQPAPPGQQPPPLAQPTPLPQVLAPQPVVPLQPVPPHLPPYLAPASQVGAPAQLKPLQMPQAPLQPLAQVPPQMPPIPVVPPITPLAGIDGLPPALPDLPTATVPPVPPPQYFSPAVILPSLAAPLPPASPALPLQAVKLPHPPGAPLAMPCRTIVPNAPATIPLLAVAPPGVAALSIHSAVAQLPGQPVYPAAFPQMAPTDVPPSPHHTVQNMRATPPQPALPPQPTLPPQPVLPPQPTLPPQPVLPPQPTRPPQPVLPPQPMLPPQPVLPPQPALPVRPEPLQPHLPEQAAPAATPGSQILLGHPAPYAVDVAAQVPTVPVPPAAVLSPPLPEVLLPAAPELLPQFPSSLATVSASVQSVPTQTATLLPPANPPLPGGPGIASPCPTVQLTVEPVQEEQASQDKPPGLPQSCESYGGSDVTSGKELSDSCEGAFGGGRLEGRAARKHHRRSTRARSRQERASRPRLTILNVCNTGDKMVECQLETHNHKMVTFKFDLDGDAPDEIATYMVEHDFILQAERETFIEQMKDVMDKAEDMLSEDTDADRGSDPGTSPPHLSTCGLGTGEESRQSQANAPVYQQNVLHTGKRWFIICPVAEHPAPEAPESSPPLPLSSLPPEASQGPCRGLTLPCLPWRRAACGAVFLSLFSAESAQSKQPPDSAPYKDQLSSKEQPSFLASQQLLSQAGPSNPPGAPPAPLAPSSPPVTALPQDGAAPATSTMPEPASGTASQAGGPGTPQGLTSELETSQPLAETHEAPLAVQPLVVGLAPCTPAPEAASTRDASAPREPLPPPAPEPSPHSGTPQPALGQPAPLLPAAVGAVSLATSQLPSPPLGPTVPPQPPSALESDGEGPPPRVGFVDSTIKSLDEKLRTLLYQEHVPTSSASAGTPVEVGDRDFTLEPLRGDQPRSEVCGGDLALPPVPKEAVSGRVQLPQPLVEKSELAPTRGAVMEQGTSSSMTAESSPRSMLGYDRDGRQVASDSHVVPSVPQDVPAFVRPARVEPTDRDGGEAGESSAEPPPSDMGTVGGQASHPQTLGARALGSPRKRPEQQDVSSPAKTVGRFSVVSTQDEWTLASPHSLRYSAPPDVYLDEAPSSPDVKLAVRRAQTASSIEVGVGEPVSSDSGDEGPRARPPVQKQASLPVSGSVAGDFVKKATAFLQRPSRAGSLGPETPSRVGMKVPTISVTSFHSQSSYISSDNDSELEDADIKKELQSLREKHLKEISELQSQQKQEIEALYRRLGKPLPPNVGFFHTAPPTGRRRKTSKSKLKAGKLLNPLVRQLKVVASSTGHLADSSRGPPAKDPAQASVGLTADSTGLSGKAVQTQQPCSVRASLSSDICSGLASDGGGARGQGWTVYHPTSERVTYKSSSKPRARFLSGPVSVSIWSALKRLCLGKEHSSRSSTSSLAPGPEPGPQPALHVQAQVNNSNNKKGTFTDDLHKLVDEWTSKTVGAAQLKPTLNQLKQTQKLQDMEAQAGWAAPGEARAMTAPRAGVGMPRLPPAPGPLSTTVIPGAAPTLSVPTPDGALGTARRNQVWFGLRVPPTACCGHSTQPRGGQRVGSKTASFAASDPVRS

[17] = molecular target: BDNF/NT-3 growth factors receptor (Homo sapiens) (UniProt Q16620); conditions: at 1 µM
Chain of BDNF/NT-3 growth factors receptor (Homo sapiens) (Q16620 32-822 limits assumed): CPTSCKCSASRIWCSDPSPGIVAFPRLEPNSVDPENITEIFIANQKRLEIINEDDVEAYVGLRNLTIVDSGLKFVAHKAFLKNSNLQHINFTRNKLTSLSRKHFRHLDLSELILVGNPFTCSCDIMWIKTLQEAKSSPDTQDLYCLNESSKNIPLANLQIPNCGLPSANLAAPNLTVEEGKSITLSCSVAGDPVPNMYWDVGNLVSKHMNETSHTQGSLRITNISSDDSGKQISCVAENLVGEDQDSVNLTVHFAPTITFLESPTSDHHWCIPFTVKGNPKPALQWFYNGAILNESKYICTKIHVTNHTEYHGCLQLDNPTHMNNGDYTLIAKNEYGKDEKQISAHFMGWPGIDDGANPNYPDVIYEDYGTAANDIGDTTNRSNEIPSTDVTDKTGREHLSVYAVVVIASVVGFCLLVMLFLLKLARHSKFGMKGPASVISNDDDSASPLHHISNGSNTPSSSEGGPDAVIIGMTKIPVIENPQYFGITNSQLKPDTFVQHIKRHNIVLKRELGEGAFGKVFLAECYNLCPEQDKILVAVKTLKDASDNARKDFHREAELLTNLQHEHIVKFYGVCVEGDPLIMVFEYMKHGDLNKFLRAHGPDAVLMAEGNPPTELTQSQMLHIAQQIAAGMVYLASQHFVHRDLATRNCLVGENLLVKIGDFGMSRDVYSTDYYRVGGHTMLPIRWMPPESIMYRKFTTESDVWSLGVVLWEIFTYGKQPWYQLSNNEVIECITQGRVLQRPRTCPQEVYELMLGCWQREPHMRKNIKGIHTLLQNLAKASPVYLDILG

[18] = molecular target: BDNF/NT-3 growth factors receptor (Homo sapiens) (UniProt Q16620); conditions: at 10 µM
[19] = molecular target: T4, Tyrosine-protein kinase TXK (Homo sapiens); conditions: at 1 µM
[20] = molecular target: T5, Serine/threonine-protein kinase ULK2 (Homo sapiens); conditions: at 1 µM

| Compound | residual activity [1] [%] | residual activity [2] [%] | residual activity [3] [%] | residual activity [4] [%] | residual activity [5] [%] | residual activity [6] [%] | residual activity [7] [%] | residual activity [8] [%] | residual activity [9] [%] | residual activity [10] [%] | residual activity [11] [%] | residual activity [12] [%] | residual activity [13] [%] | residual activity [14] | residual activity [15] [%] | residual activity [16] | residual activity [17] [%] | residual activity [18] [%] | residual activity [19] [%] | residual activity [20] [%] |
| --- | --- | --- | --- | --- | --- | --- | --- | --- | --- | --- | --- | --- | --- | --- | --- | --- | --- | --- | --- | --- |
| Cc1cccc(-c2[nH]c(C(C)(C)C)nc2-c2ccc3c(c2)OCO3)n1 | 101 | 90 | 94 | 97 | 91 | 101 | 83 | 92 | 106 | 98 | 94 | 104 | 96 | 105% (inactive) | 71 | 106% (inactive) |  |  |  |  |
| COc1cccc(-c2cc(=O)c3ccccc3o2)c1N | 103 | 89 | 86 | 87 | 91 | 108 | 106 | 99 | 92 | 73 | 108 | 100 | 105 | 99% (inactive) | 96 | 104% (inactive) | 105 | 87 | 77 | 117 |
| c1ccc(-c2n[nH]cc2-c2ccnc3ccccc23)nc1 | 91 | 92 | 93 | 88 | 91 | 91 | 90 | 72 | 76 | 64 | 97 | 100 | 98 | 95% (inactive) | 67 | 105% (inactive) |  |  |  |  |
| O=C(Nc1cccc(Nc2cc(Nc3cccc(C(F)(F)F)c3)ncn2)c1)C1CC1 | 101 | 87 | 77 | 96 | 27 | 60 | 70 | 68 | 9 | 69 | 103 | 110 | 94 | 107% (inactive) | 77 | 103% (inactive) | 76 | 37 | 109 | 103 |
| O=[N+]([O-])c1ccc(-c2nc(-c3ccc(F)cc3)c(-c3ccncc3)[nH]2)cc1 | 97 | 85 | 94 | 98 | 70 | 98 | 86 | 96 | 90 | 66 | 106 | 103 | 103 |  | 93 | 102% (inactive) | 98 | 107 | 61 | 112 |
| COc1cc2ncc(-c3ccccc3)nc2cc1OC |  | 92 | 84 | 96 | 63 |  | 80 | 39 | -1 | 73 |  |  | 86 |  |  |  | 54 | 37 | 96 |  |
| O=C1c2ccccc2-[n+]2ccc3c([nH]c4ccccc43)c21 | 90 | 89 | 86 | 77 | 74 | 90 | 78 | 83 | 47 | 75 | 96 | 92 | 95 | 93% (inactive) | 92 | 95% (inactive) | 89 | 89 | 75 |  |
| CO[C@@H]1[C@H](N(C)C(=O)c2ccccc2)C[C@H]2O[C@]1(C)n1c3ccccc3c3c4c(c5c6ccccc6n2c5c31)C(=O)NC4 | 15 | 6 | 30 | 85 | 40 | 133 | 73 | 0 | -1 | 69 | 76 | 17 | 5 | 99% (inactive) | 94 | 90% (inactive) | 23 | -12 | 82 |  |
| N#Cc1cnc2cnc(NCc3cccnc3)cc2c1Nc1ccc(F)c(Cl)c1 | 0 | -1 | 14 | 90 | 65 |  |  | 101 | 88 | 69 |  | 100 | 88 |  | 93 |  | 3 | 1 | 86 |  |
